High-throughput results from PubChem BioAssay.
Sampled rows, rich in hits. Any-hit rate of the full collection: about 3.8%.
697 NFkB inh: inhibitors of the PMA/ionomycin-induced NF-kB reporter in 697 B cells; 697 B-cell NF-kB luciferase reporter, 16 h; 0.33% of 330,000 active; AID 435022; inhibition, % at 4 µM; in the data active means inhibition above about 35%
Mdm2 MdmX PPI: human Mdm2/MdmX binding inhibition. O15151+Q00987. SaOS-2 split-luciferase Mdm2/MdmX complementation, luminescence. inhibition, % at 8 µM. AID 485346. 3% of 330,000 active;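 active means inhibition of at least 50% at 8 µM in the primary screen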
NTR1 agonist: NTR1 (human) agonism | activation, % at 20 µM | NTR1-U2OS beta-arrestin-GFP spot imaging, agonist mode | 0.17% of 330,000 active;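 active means activation at or above 40% of the spot to cytoplasm intensity ratio, with at least 20 cells analyzed; inconclusive means wells under 20 cells, flagged as cytotoxic or low count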;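 further: 0% = DMSO without peptide and 100% = 100 nM NTR1 peptide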
Target sequence (P30989 whole entry, looked up): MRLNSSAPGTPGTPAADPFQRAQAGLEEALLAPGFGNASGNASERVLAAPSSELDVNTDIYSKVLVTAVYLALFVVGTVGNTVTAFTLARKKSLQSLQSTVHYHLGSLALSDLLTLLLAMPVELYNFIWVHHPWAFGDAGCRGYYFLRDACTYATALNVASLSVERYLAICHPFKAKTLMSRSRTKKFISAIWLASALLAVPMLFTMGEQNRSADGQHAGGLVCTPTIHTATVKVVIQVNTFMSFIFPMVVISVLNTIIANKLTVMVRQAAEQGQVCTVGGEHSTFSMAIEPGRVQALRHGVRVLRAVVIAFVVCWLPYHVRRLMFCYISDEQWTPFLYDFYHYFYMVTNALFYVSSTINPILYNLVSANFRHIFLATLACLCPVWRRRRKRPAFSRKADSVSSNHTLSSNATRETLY
Beta cell apopt: blocks beta cell apoptosis. INS-1E cytokine-induced death, ATP luminescence, 48 h; percent of positive-control rescue, neutral wells zero. protection from apoptosis, % (test concentration not listed). 0.8% of 300,000 active;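 active means Every replicate reaches about 75%, or at least half do and their mean reaches it too, limit read from the data; inconclusive means At least half of replicates reach the limit but their mean does not; inactive means Under half of replicates reach the limit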;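 further: 0% = cytokine-treated negative control wells and 100% = positive control rescue; higher means more ATP so stronger rescue from cytokine killing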
A1 inh: inhibitors of the anti-apoptotic protein A1, read as caspase activation | MEF A1-2A-BIM cells, Caspase-Glo 3/7 luminescence, 3 h; percent of clofoctol response, vehicle zero | 0.066% of 330,000 active | caspase activation, % (concentration not given with the values);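 active means over half of replicate activation scores above 10%, or exactly half above 10 with the replicate mean above 10; inconclusive means replicate mean below 10 yet half the replicates above 10; inactive means over half of replicates below 10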
Jurkat NFkB inh: inhibitors of the PMA/ionomycin-induced NF-kB reporter in Jurkat cells. AID 435003. PMA/ionomycin-induced NF-kB luciferase reporter, luminescence. inhibition, % at 4 µM. 0.53% of 330,000 active; in the data active means inhibition above about 50%
Mdm2-MdmX conf: human Mdm2/MdmX binding inhibition, confirmed; shares compounds with Mdm2 MdmX PPI; 55% of 10,000 active; AID 489028; inhibition, % at 8 µM; luminescent assay; in the data active means inhibition above about 40%
Full FLuc ctr: inhibits full-length luciferase, flagging false Mdm2/MdmX hits | shares compounds with Mdm2 MdmX PPI | 77% of 6,200 active | AID 504607 | inhibition, % at 8 µM | SaOS-2 full-length luciferase counterscreen, luminescence;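 active means mean inhibition at 8 µM reaching about 37%, which flags the compound as non-specific, limit read from the data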;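 further: p53-null SaOS-2 cells with luciferase driven by a doxycycline-inducible promoter; compound on cells about two nights before reading with doxycycline added after day one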
An asterisk follows results filed as active; ? = inconclusive; . = no result shown.

SMILES	697 NFkB inh	Mdm2 MdmX PPI	NTR1 agonist	Beta cell apopt	A1 inh	Jurkat NFkB inh	Mdm2-MdmX conf	Full FLuc ctr
CCCCn1c(=O)c(C(=O)NCc2ccccc2)c(O)c2ccccc21	-3.3	18.5	1.4	23.5	0.9	-8.6	.	.
O=C(O)c1ccc(-[n+]2c(-c3ccccc3)cc(-c3ccccc3)cc2-c2ccccc2)cc1	2.0	26.9	-1.7	1.4	-0.8	-7.0	.	.
COc1cc2c(cc1OC)CN(c1ccc([N+](=O)[O-])c(C(F)(F)F)c1)CC2	6.7	58.6*	19.7	-3.5	0.4	9.1	-1.6	.
O=C(/C=C/c1c[nH]c2ccccc12)c1c(O)n(CCc2ccccc2)c(=O)[nH]c1=O	-14.9	23.0	-1.3	-7.9	0.5	8.9	.	.
CCCCCn1c(=O)c(C(=O)Nc2ccccc2S(N)(=O)=O)c(O)c2ccccc21	-11.5	42.3	4.5	18.9	-0.2	5.7	.	.
O=C(COc1ccc(Cl)cc1)N(c1ccc(Cl)cc1)C1CN2CCC1CC2 (stereo not given)	-2.4	51.4*	0.8	2.4	0.6	-7.3	38.9	74.9*
O=c1c2ccccc2nc(/C=C/c2ccccc2F)n1-c1ccccc1O	13.9	48.8	4.9	14.5	0.7	7.1	.	.
O=C(Nc1cccc(C(F)(F)F)c1)OC1CN2CCC1CC2 (stereo not given)	12.4	3.3	-0.2	.	0.0	-1.6	.	.
COC(=O)C1=C(c2ccc(F)cc2OCc2ccccc2)C[C@@H]2CC[C@H]1N2C(=O)N1CCC(O)(c2ccc(Cl)cc2)CC1	-1.0	68.6*	2.2	8.2	0.0	-5.2	28.6	.
CCCCCCn1c(=O)c(C(=O)Nc2cccc(C)n2)c(O)c2ccccc21	0.7	23.3	0.8	.	-0.7	1.4	.	.
COc1cc(/C=C/c2nc3ccccc3c(=O)n2-c2ccc(O)cc2)ccc1O	13.3	77.4*	6.6	2.6	0.4	-6.8	45.9*	95.1*
Cc1cc(OCC(=O)N2C[C@H]3C[C@@H](C2)c2cccc(=O)n2C3)c2c(C)cc(=O)oc2c1	8.2	17.1	5.2	-0.2	1.4	3.7	.	.
COC(=O)C1=C(c2ccc(F)cc2OCc2ccccc2)C[C@@H]2CC[C@H]1N2C(=O)N1CCCCC1	0.6	4.3	2.8	2.3	-0.3	-2.8	.	.
Cc1ccc(-c2nc(N(C)C3CCN(C)CC3)c3ccccc3n2)cc1	19.1	40.2	2.4	16.9	0.1	-2.4	.	.
C#CCOc1cc(C2C3=C(COC3=O)Nc3cc4c(cc32)OCO4)ccc1OC (stereo not given)	-8.9	59.0*	-0.1	3.3	0.4	39.3	58.0*	80.4*
CCCCCCCn1c(=O)c(C(=O)Nc2cnccn2)c(O)c2ccccc21	17.0	64.8*	12.9	66.8	-0.6	11.0	42.9*	43.9*
Cc1nc2cc([N+](=O)[O-])ccc2c(=O)n1-c1cccc(Br)c1	3.1	-24.3	4.0	-0.6	-0.6	7.1	.	.
C[C@H]1CC[C@@H]2[C@@H](C)[C@H]3[C@H](C[C@H]4[C@@H]5CC=C6C[C@@H](O[C@@H]7O[C@H](CO)[C@H](O)[C@H](O[C@@H]8O[C@H](CO)[C@@H](O)[C@H](O)[C@H]8O)[C@H]7O[C@@H]7O[C@@H](C)[C@H](O)[C@@H](O)[C@H]7O)CC[C@]6(C)[C@H]5CC[C@]34C)N2C1	-3.8	60.1*	-3.1	-4.9	0.2	-2.3	-11.1	.
C#C[C@]1(O)CC[C@H]2[C@@H]3CCC4=Cc5nc6nc7ccccc7n6cc5C[C@]4(C)[C@H]3CC[C@@]21C	-29.2	54.8*	25.2	5.7	-0.5	21.8	1.7	.
Cc1ccc(S(=O)(=O)c2nc(-c3ccccc3Cl)oc2N(C)C2CCN(C)CC2)cc1	-12.2	72.3*	11.6	6.6	0.7	-12.6	8.0	.
CCOc1cc2c(cc1OCC)-n1cccc1C(c1ccc(F)c(OC)c1)NC2 (stereo not given)	-12.3	18.3	0.7	-8.4	-0.4	-4.4	.	.
CNCC(O)c1cccc(OC(=O)c2ccccc2C)c1 (stereo not given)	-9.4	0.1	-1.0	-4.2	0.4	-8.9	.	.
CCCCCCCSc1cc(OC)c(CCN(C)C)cc1OC	-4.7	73.9*	15.1	-1.5	0.2	11.1	28.6	.
CCCCCCCCn1sccc1=O	10.9	80.2*	23.7	2.0	1.8	-3.0	-1.9	.
CCCCCn1c(=O)c(C(=O)Nc2cnccn2)c(O)c2ccccc21	-16.1	52.2*	12.4	72.8	0.3	9.5	47.5*	51.0*
SMILES	697 NFkB inh	Mdm2 MdmX PPI	NTR1 agonist	Beta cell apopt	A1 inh	Jurkat NFkB inh	Mdm2-MdmX conf	Full FLuc ctr
CCC1(c2ccccc2)C(=O)N(COC)C(=O)N(COC)C1=O	7.7	1.4	2.4	.	.	12.3	.	.
Oc1cc2c(cc1CN1CCN(c3ccccc3F)CC1)OCO2	10.4	14.3	0.9	-0.3	0.3	20.8	.	.
COC(=O)C1C2c3ccccc3C(c3ccccc32)C1C(=O)OC (stereo not given)	13.4	23.8	-2.5	-7.6	-0.3	-1.3	.	.
Cc1ccc(-c2cc(-c3ccccc3)cc(-c3ccccc3)[n+]2-c2ccc(C(=O)O)cc2)cc1	11.7	1.2	-2.1	-8.2	0.4	3.8	.	.
CCn1nc(-c2ccccc2)nc2c(=O)n(C)c(=O)nc1-2	-101.1	73.8*	-1.9	107.5*	0.0	16.2	72.8*	23.3
CNCC(O)c1cc(OCc2ccccc2)c(OCc2ccccc2)cc1F (stereo not given)	13.6	81.7*	13.9	5.9	-0.5	10.3	7.7	.
COC(=O)c1cn(C(=O)c2cccc3ccccc23)c2ccccc12	-49.4	64.3*	1.6	32.1	1.3	7.4	55.6*	53.4*
O=C1NC(=O)N(Cc2ccccc2)C(=O)/C1=C\C=C\c1ccco1	1.7	66.4*	18.2	5.7	1.6	5.1	12.9	.
CCCCCSc1cc(OC)c(CCN)cc1OC	5.4	15.7	0.9	27.1	0.7	-12.6	.	.
Oc1ccccc1-[n+]1c(-c2ccccc2)cc(-c2ccccc2)cc1-c1ccccc1	-15.3	42.5	-1.2	42.2	0.2	20.4	.	.
Nc1ccccc1-[n+]1c(-c2ccccc2)cc(-c2ccccc2)cc1-c1ccccc1	11.5	42.1	2.3	39.3	2.4	-4.5	.	.
CC/C(=N\N1CCN(C)CC1)c1c(O)[nH]c(=O)[nH]c1=O	-4.7	-6.7	-3.2	-1.2	0.7	14.6	.	.
COc1ccc(-c2cc(-c3ccccc3)[n+](C)c(-c3ccccc3)c2)cc1	-7.8	54.9*	3.4	109.3*	0.8	41.9	36.4	52.3*
CCOC(=O)CC(NC(=O)C(Cc1ccc(N(CCCl)CCCl)cc1)NC(C)=O)C(=O)OCC (stereo not given)	13.8	81.0*	-0.3	16.6	0.6	6.9	56.8*	15.4
O=C(COC(=O)c1cccc(O)c1)Nc1ccc(Cl)cc1C(=O)c1ccccc1	-21.4	9.3	12.1	0.3	0.6	-9.2	.	.
